# High-throughput results deposited in PubChem BioAssay by NMMLSC.
# AGP1-GFP MLPCN – modulators of AGP1-GFP expression in yeast TOR pathway, primary screen, cell-based, multiplex flow cytometry, S. cerevisiae, MLPCN library; 3 h; GFP as percent of DMSO wells; GFP response vs DMSO, % at 10 µM; hit rate 0.02% among 320,000;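 active means GFP response relative to DMSO above a set limit, near screen average plus 3 SD, cut at about 150% in these data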;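 further: median GFP channel fluorescence of the gated AGP1 strain per well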
# CIT2-GFP yeast – modulators of CIT2-GFP expression in yeast, primary screen, S. cerevisiae, GFP fusion, multiplex flow cytometry, MLPCN library | S. cerevisiae CIT2-GFP strain, 3 h; 100 means same as DMSO wells | GFP response vs DMSO, % at 10 µM | hit rate 0.065% among 320,000 | AID 2029, 2009;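 active means GFP response relative to DMSO above a set limit, near the screen mean plus 3 SD, cut at about 150% in these data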;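 further: ratio of well median GFP fluorescence to mean of DMSO wells on the plate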
# RPL19A-GFP yeast – RPL19A-GFP expression modulators in yeast, primary screen, cell-based, S. cerevisiae, multiplex flow cytometry, MLPCN | hit rate 0.3% among 330,000 | AID 2025, 2009 | S. cerevisiae RPL19A-GFP strain, 3 h; active compounds read low | percent response vs DMSO, % at 10 µM;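 active means percent response vs DMSO below 50%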;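 further: median channel GFP fluorescence of the barcoded RPL19A-GFP strain; ratio of sample median GFP to plate DMSO average so 100% = DMSO; lower means less RPL19A-GFP as with rapamycin TOR inhibition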
# LAP4-GFP MLPCN – modulators of LAP4-GFP expression in yeast, primary screen, S. cerevisiae, multiplex flow cytometry, MLPCN library; 3 h; median GFP as percent of DMSO wells; GFP response vs DMSO, % at 10 µM; hit rate 0.34% among 320,000;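 active means GFP response vs DMSO above a set limit, about the screen mean plus 3 SD, cut at about 150% in these data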
# MEP2-GFP yeast – modulators of MEP2-GFP levels in yeast, primary screen, S. cerevisiae, multiplex flow cytometry, MLPCN library; hit rate 0.51% among 330,000; AID 2016, 2009; S. cerevisiae MEP2-GFP strain, 3 h; 100% = DMSO control level; GFP response vs DMSO, % at 10 µM;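 active means GFP response versus DMSO above a set limit, roughly screen mean plus 3 SD, cut at about 180% in these data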;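 further: median GFP fluorescence of the barcode-gated MEP2-GFP cells per well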
# LAP4-GFP pick2 – LAP4-GFP expression modulators in yeast, confirmation, cell-based, second cherry pick, flow cytometry. shares compounds with LAP4-GFP MLPCN. S. cerevisiae LAP4-GFP strain, 3 h. GFP response vs DMSO, % at 10 µM. hit rate 20% among 590;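 active means GFP signal as percent of the solvent control above about 150%, meaning raised reporter expression, limit read from the data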;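 further: ratio of well median GFP fluorescence to plate DMSO mean so 100% = DMSO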
# MEP2 cherry2 – modulators of MEP2-GFP levels in yeast, confirmation, S. cerevisiae, flow cytometry GFP, second cherry picks; shares compounds with LAP4-GFP MLPCN; S. cerevisiae MEP2-GFP strain, 3 h; GFP response vs DMSO, % at 10 µM; hit rate 10% among 590; AID 2622, 2010;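 active means GFP signal above 150% of the solvent control wells, that is a rise of more than half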;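 further: median channel GFP fluorescence of all gated yeast cells per well; ratio of median GFP to plate DMSO average so 100% = DMSO level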
# RPL19A-GFP pick2 – RPL19A-GFP modulators in TOR pathway yeast, confirmation, cell-based, S. cerevisiae, flow cytometry, second cherry pick; hit rate 3% among 590; S. cerevisiae RPL19A-GFP strain, 3 h; active compounds read low; 100% means same as DMSO wells; shares compounds with LAP4-GFP MLPCN; AID 2623, 2010; GFP response vs DMSO, % at 10 µM;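 active means under 65% GFP response relative to DMSO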;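 further: median GFP channel fluorescence per well over the all cells gate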
# CIT2-GFP pick2 – modulators of CIT2-GFP expression in yeast, confirmation, flow cytometry, second cherry pick, single plex | shares compounds with LAP4-GFP MLPCN | S. cerevisiae CIT2-GFP strain, 3 h; DMSO control wells read 100% | GFP response vs DMSO, % at 10 µM | hit rate 8% among 590 | AID 2624, 2010;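 active means GFP response vs DMSO above about 150%, limit read from the data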;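 further: median green fluorescence per well over all gated yeast cells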
# AGP1-GFP pick2 – AGP1-GFP expression modulators, hit retest, confirmation, cell-based, flow cytometry, S. cerevisiae, cherry pick set 2; percent response vs DMSO, % at 10 µM; shares compounds with LAP4-GFP MLPCN; S. cerevisiae AGP1-GFP strain, 3 h; 590 tested, under 10 active;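 active means over 150 percent of DMSO response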;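 further: median GFP channel fluorescence over all cells without mother daughter split; sample median GFP divided by mean DMSO control so 100% equals DMSO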
# Yeast autofluor – compound autofluorescence in yeast s288c, dose response, artefact control for yeast TOR pathway GFP screen, s288c strain | shares compounds with LAP4-GFP MLPCN | S. cerevisiae s288c, 520 nm autofluorescence, flow cytometry, 3 h; active compounds read high; zero means same as solvent-only cells | fluorescence change (kMESF span) at 33 µM | 610 tested, under 10 active | AID 2757, 2010;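 active means fluorescence span over the dose series, or activity score, above about 33, limit read from the data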
# Yeast autofl DR – autofluorescence of compounds in yeast s288c, dose response, artefact control for yeast TOR pathway GFP screen, primary hits, KU SAR, s288c parental; fluorescence change (span) at 33 µM; shares compounds with LAP4-GFP MLPCN; AID 488829, 2010; S. cerevisiae s288c parental, compound autofluorescence, flow cytometry, 3 h; 110 tested, under 10 active;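 active means fluorescence change span, or the activity score built from it, above 25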
# TORC1 bypass gr – wild-type yeast growth inhibition sparing TORC1 bypass cells, mechanism study for yeast TOR pathway GFP screen, BY4741 wild type, TORC1 bypass strain; shares compounds with LAP4-GFP MLPCN; S. cerevisiae BY4741 spot growth rating, 48-72 h; active compounds read low; growth rating (0-3) at 30 µM; 120 tested, under 10 active; AID 504456, 2011;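 active means growth rating at most 1 for wild type yeast while the TORC1 bypass strain still grows fully, rated 3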
# The depositor's hits bear a star; ? = inconclusive; . = no result given; [ ] = dose if it differs, or a comment. A selection: hits, their analogues and other compounds. The true share with any hit is near 0.89%.
SMILES,AGP1-GFP MLPCN,CIT2-GFP yeast,RPL19A-GFP yeast,LAP4-GFP MLPCN,MEP2-GFP yeast,LAP4-GFP pick2,MEP2 cherry2,RPL19A-GFP pick2,CIT2-GFP pick2,AGP1-GFP pick2,Yeast autofluor,others
CC(Oc1ccc(Cl)cc1)C(=O)N1CCN(C(=O)c2ccco2)CC1 (configuration not stated),99,98,94,106,126,.,.,.,.,.,.,
COc1ccc(C2OC34CCCCC3C(C#N)(C#N)C2(C#N)C(=N)O4)cc1 (configuration not stated),32,80,63,93,139,94,96,100,106,96,.,
O=C(COc1ccccc1)NNC(=S)NC(=O)c1ccc(Cl)cc1Cl,98,92,109,219*,119,260*,185*,83,122,117,1.4,
CCOC(=O)c1c(C)oc2c1c(C(c1ccncc1)N1CCOCC1)c(O)c1ccccc12 (configuration not stated),.,92,89,185*,93,.,.,.,.,.,2.6,
O=c1c2ccccc2oc2cc(C#CC3(O)CCCCC3)ccc12,84,80,100,153*,92,106,114,95,107,93,.,
O=c1cc(C(F)(F)F)[nH]c2ccc(OC(F)(F)F)cc12,77,92,65,96,164,97,103,103,104,102,.,
Cc1ccc(C(=O)O)cc1N=Cc1cc(Br)cc(Br)c1O,79,62,80,180*,90,166*,166*,71,139,105,0.7,
Cc1ccccc1NC(=S)c1ccc2ccccc2n1,94,97,96,99,104,.,.,.,.,.,.,
O=C(CSc1nnc(CNC(=O)c2c(F)cccc2F)o1)NCCc1ccccc1,103,105,99,97,98,.,.,.,.,.,.,
O=C1C=C(c2ccccc2)C(=O)N1Nc1ccccc1,67,74,48*,118,100,.,.,.,.,.,-0.1,
CCCC1(c2ccccc2)NC(=O)N(CC(=O)NCC2COc3ccccc3O2)C1=O (configuration not stated),93,90,94,90,102,.,.,.,.,.,.,
Cc1cc(=O)oc2c(C(=O)/C=C/c3ccccc3)c(O)ccc12,89,83,91,98,90,.,.,.,.,.,.,
COc1ccc(CCCNC(=O)C2CCC(=O)N(CC3CCCCC3)C2)cc1 (configuration not stated),101,96,100,112,97,.,.,.,.,.,.,
COc1ccc(/C=C2\C(=O)ON=C2c2ccccc2)cc1,72,88,90,168*,74,160*,115,78,104,86,0.3,
Cc1ccc(N=C2NC(=O)/C(=C/C=C/c3ccco3)S2)cc1,98,97,98,103,97,.,.,.,.,.,.,
CCOC(=O)c1c(C)[nH]c(C)c1C(=O)COC(=O)/C=C/c1cccc(F)c1,121,231*,124,246*,309*,104,115,98,113,96,.,
N/C(=N\OC(=O)c1ccccc1Cl)c1ccc(Cl)cc1,79,169*,88,143,104,.,.,.,.,.,0.9,
Cc1ccc(CNS(=O)(=O)c2cc(F)ccc2CN2C(=O)c3cccnc3C2=O)o1,99,109,96,91,93,.,.,.,.,.,.,
COc1ccc(C(=O)Nc2c(O)ccc3ccccc23)cc1,95,101,95,97,92,.,.,.,.,.,.,
COc1ccc(/C=C2\C(=O)ON=C2c2ccccc2)cc1OC,104,105,105,100,112,.,.,.,.,.,.,
COc1cccc2oc3ccc(C#Cc4ccccn4)cc3c(=O)c12,87,72,99,152*,92,105,93,94,104,100,.,
CCCCC(CC)CN=C(N)NC(N)=NCCCCCCN=C(N)NC(N)=NCC(CC)CCCC (configuration not stated),85,60,95,160*,104,126,148,99,78,106,.,
CNC(=O)C(=O)NCC1CCCN1S(=O)(=O)c1cccs1 (configuration not stated),114,109,105,107,106,.,.,.,.,.,.,
O=C(/C=C/c1ccc(O)cc1)c1ccc(O)cc1O,97,105,105,112,100,.,.,.,.,.,.,
Cc1c(/C=N\NC(=O)C2COc3ccccc3O2)c2ccccc2n1C (configuration not stated),93,77,93,97,91,.,.,.,.,.,.,
CCN(C1CCCCC1)S(=O)(=O)c1cc2c3c(c1)CCN3C(=O)CC2,113,105,105,103,104,.,.,.,.,.,.,
O=C(Nc1ccc(COc2ccccc2)cc1)Nc1cccc(C(=O)O)c1,?,?,30*[may fluoresce violet],68,800*[may fluoresce violet],.,.,.,.,.,.,
CCOC(=O)Cn1cc(/C=C/[N+](=O)[O-])c2ccccc21,93,76,92,154*,94,.,.,.,.,.,0.31,
Cc1ccc(/C=C2/C(=O)ON=C2c2ccccc2)o1,68,80,75,257*,106,.,.,.,.,.,4.7,Yeast autofl DR=2;TORC1 bypass gr=3
